Source: PubChem
Shown is part of a subset that was picked to be rich in hits.
ALOX15B inhib: 15-hLO-2 (ALOX15B) enzyme inhibition; Potency, µM (top dose mostly 57.1 µM), inactives show at the highest dose activity change, negative = inhibition, usual class: inhibitors; actives 0.56% (n = 110,000); AID 881; purified 15hLO-2, xylenol orange hydroperoxide absorbance; O15296; further: on the % scale 0 is the no-effect control and ±100 the full control effect; nearly all actives have a fitted effect of over 60% in size
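Purified human 15hLO-2 (50 nM) preincubated 15 min with compound, then 45 uM arachidonic acid for 90 min at RT in 25 mM Hepes pH 7.5, 0.01% Triton X-100. Hydroperoxide detected by Fe-xylenol orange; 573/405 nm absorbance ratio.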
Caspase-7 inhib: caspase-7 (human) inhibition, allosteric or competitive; P55210; recombinant caspase-7, Ac-DEVD-AFC fluorescence rate; Potency, µM (doses to about 57.5 µM), without a hit: at the top dose activity change, negative = inhibition, actives largely listed as inhibitors; actives 0.02% (n = 75,000); AID 889; active means well fitted inhibition curve with a large enough effect in the main read-out, with a control signal flat, not every such curve was filed as active; inconclusive means small, poorly fitted or top-dose-only effect, or a change in a side signal; further: % of control where 0% means no effect
USP2a inhib: blocks human ubiquitin-specific protease USP2a | actives 0.1% (n = 60,000) | USP2a enzymatic assay, qHTS inhibition | O75604 | Potency, µM (titrated, usually from 38.3 µM), inactives show top-dose activity change, negative = inhibition, usual class: inhibitors | AID 927; further: nearly all actives have a fitted effect of over 60% in size
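20 nM USP2 core + cpd, 30 min RT; add 20 nM Ub-PLA2/20 uM NBD C6-HPC; read Ex460/Em535 at 0 h and 2.5 h. Normalized to NEM; qHTS curve fit/classification.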
Caspase-1 inhib: caspase-1 (human) inhibition, allosteric or competitive; P29466; Caspase-1 enzyme, Ac-WEHD-AFC fluorogenic rate; Potency, µM (highest dose often 57.5 µM), without a hit: top-dose activity change, negative = inhibition, most hits filed as inhibitors; actives 0.03% (n = 75,000);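 further: plate controls were vehicle for no effect and no substrate for full effect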
15-hLO inh: blocks human 15-lipoxygenase activity; purified 15hLO-1, xylenol orange hydroperoxide absorbance; P16050; actives 1.4% (n = 74,000); AID 887; Potency, µM (doses to about 57.1 µM), without a hit: at the top dose activity change, negative = inhibition, hits mostly inhibitors; further: on the % scale 0 is the no-effect control and ±100 the full control effect; nearly all actives have a fitted effect of over 55% in size
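40 nM 15hLO-1 + cpd, 15 min RT; start w/ 50 uM AA (final), 6 min RT; stop/detect w/ 200 uM XO + 300 uM Fe(II) in 50 mM H2SO4, 30 min; A573/A405. Buffer 25 mM Hepes pH 7.5, 0.01% Triton X-100. No-enzyme wells as negative control.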
Active calls of the source: *; ? = inconclusive; . = not tested or not shown; ! = not active in a repeat; [ ] = another dose, or the depositor's remark. Unless noted, the call rests on the fitted dose curve; in most records, active means well fitted curve in the direction sought with a large enough effect; inconclusive means small, poorly fitted or top-dose-only effect, or another doubt; inactive means no such curve, though single readings can be large; an effect the other way counts as inactive or inconclusive. Potency means the concentration at half of the fitted maximal effect.

SMILES	ALOX15B inhib	Caspase-7 inhib	USP2a inhib	Caspase-1 inhib	15-hLO inh
Cc1ccccc1OCCCN1C(=O)C(=O)c2cccc(C)c21	25.1µM*	-7.3%	.	-5.0%	?
COc1ccc(C2CC(=O)N3CN(Cc4ccco4)CSC3=C2C#N)cc1 (stereo not drawn)	-29.0%	-16.4%	24.0%	-4.1%	?
CCc1cc2c(nc1CC)CCN(CC/C(C)=N/OC[C@@H](O)COCc1ccco1)C2	.	3.3%[11.5 µM]	.	2.3%[11.5 µM]	-0.6%[11.4 µM]
O=C(Nc1ccccc1)c1ccc2nc(-c3ccco3)c(-c3ccco3)nc2c1	?	?	40.4%	?	6.31µM*
CCOc1ccc2c(c1)N(C(=O)CN1C(=O)CCC1=O)C(C)(C)C=C2C	11.4%	0.3%	5.6%	0.0%	13.5%
CCC(CC)c1nnc(NC(=O)c2cccc(S(=O)(=O)N3CCc4ccccc43)c2)s1	14.5%	.	.	.	.
O=c1c2ccccc2sn1-c1cc(S(=O)(=O)N2CCOCC2)ccc1N1CCOCC1	0.501µM*	-2.1%	-3.1%	-0.2%	15.8µM*
Cc1noc(C)c1C(=O)N1CCC2(CCN(Cc3nccs3)CC2)CC1	-4.1%	0.2%	8.8%	-1.6%	-2.5%
Cn1cc(C2=C(c3cn(CCCSC(=N)N)c4ccccc34)C(=O)NC2=O)c2ccccc21	-10.2%	-2.2%	.	-0.8%	20µM*
Cn1cc(-c2nc3cncnc3n(C3CC3)c2=O)c2ccccc21	-2.9%	-15.6%	158.8%	-9.5%	7.9%
CC(C)c1nc2oc3c(=O)[nH]cnc3c2c2c1CCC2	-6.8%	-1.8%	1.58µM*	0.2%	-0.5%
Cc1onc(-c2ccccc2Cl)c1C(=O)OCC(=O)N1CCCc2ccccc21	-2.3%	-3.7%	15.7%	-3.5%	20µM*
Cc1cc(-c2nnc(-c3ccccc3)c(-c3ccccc3)n2)c(C)o1	?	-6.0%	33.6%	-3.1%	25.1µM*
COc1ccc2ccccc2c1C1CC(=O)N2CN(C3CCCCC3)CSC2=C1C#N (stereo not drawn)	?	-23.9%	.	-15.8%	?
CCCc1ccc(Oc2cn[nH]c2-c2ccc(O)cc2O)cc1	4.5%	-11.8%	3.98µM*	-9.5%	3.16µM*
CCNc1ncc2nc(-c3ccccc3)c(=O)n(C3CC3)c2n1	?	?	-9.5%	.	-7.0%
COC(=O)NC(c1cccc(C)c1)[C@]1(C(C)=O)CCCC1=O (stereo partly drawn)	.	-0.7%[11.5 µM]	.	-3.4%[11.5 µM]	5.2%[11.4 µM]
N#Cc1c(-c2ccco2)cc(-c2cccnc2)nc1N	?	-1.7%	-76.5%	0.1%	7.94µM*
Cc1nc(N=Nc2cc(S(=O)(=O)O)c3cc([N+](=O)[O-])cc(S(=O)(=O)O)c3c2)c(COP(=O)(O)O)c(C=O)c1O	1.1%	-14.2%	13.1%	-4.7%	10µM*!
CCOC(=O)C1CCN(c2c(NCc3ccc(C(=O)O)cc3)c(=O)c2=O)CC1	.	0.4%	.	1.2%	7.4%
O=C(O)[C@@H]1CCCN[C@H]1C(=O)O	-3.4%	0.5%	4.6%	3.2%	5.2%
O=C1C(Cl)=C(N2CCOCC2)C(=O)N1c1cccc(Cl)c1	15.5%	-5.8%	-3.2%[7.66 µM]	-8.4%	3.98µM*
c1ccc(C[n+]2cccc(-c3cc4ccccc4[nH]3)c2)cc1	6.9%[11.4 µM]	-1.6%[11.5 µM]	.	1.3%[11.5 µM]	3.0%[11.4 µM]
Cc1cc(O)ccc1Nc1nc2ccccc2nc1Nc1ccc(O)cc1C	-26.3%	?	21.2%	?	15.8µM*
COC(=O)C/C=C\[C@@H](C)[C@@H](/C=N\OC[C@@H](O)[C@H]1O[C@H]2OC(C)(C)O[C@H]2[C@@H]1O)OC	.	0.5%[11.5 µM]	.	0.5%[11.5 µM]	2.7%[11.4 µM]
SMILES	ALOX15B inhib	Caspase-7 inhib	USP2a inhib	Caspase-1 inhib	15-hLO inh
Cc1cc(O)ccc1Nc1nc(-c2sc(N)nc2C)cs1	-14.6%	0.4%	-3.8%	-1.5%	6.0%
CCOc1ccccc1CNC(=O)c1cc2occc2n1C	-25.2%	-0.6%	.	-0.7%	20µM*
CC1=C(C#N)c2nc(N)c(C#N)c(C)c2/C1=C\c1ccccc1	.	-0.1%	.	1.5%	39.8µM*
CCC(C)c1ccccc1O (stereo not drawn)	4.0%	0.0%	.	-0.2%	-1.7%
CC(=O)N1CCN(c2ccc(NCc3ccc4c(c3)OCO4)cc2)CC1	12.6µM*	-0.2%	6.2%	1.7%	?
CC(C)CCC[C@@H](C)[C@H]1CC[C@H]2[C@@H]3CC=C4C[C@@H](O)CC[C@]4(C)[C@H]3CC[C@]12C	-6.7%[0.0915 µM]	.	.	.	.
O=S(=O)(Nc1ccc2c(c1)OCO2)c1ccc(Br)s1	-15.9%	1.9%	24.1%	1.4%	25.1µM*
COc1ccccc1N1CCN(S(=O)(=O)/C=C/c2ccccc2)CC1	7.5%	.	.	.	.
CC(C)c1nc2oc3c(N4CCNCC4)ncnc3c2c2c1CCC2	.	-0.4%	-6.8%	1.4%	-6.0%
N#C/C(C(=O)c1ccccc1)=C1/SC=C(N)N1c1ccccc1	?	-8.1%	19.0%	-8.8%	15.8µM*
CCCCNc1nc(C)nc2c1nc(-c1ccccc1)n2CC1CCCN1CC (stereo not drawn)	41.3%	-1.4%	.	2.3%	7.7%
Nc1ccc(S(=O)(=O)NCCS(=O)(=O)O)cc1	-8.0%[11.4 µM]	1.2%[11.5 µM]	.	-2.2%[11.5 µM]	1.2%[11.4 µM]
COc1ccc(C2CC(=O)N3CN(c4ccccc4F)CSC3=C2C#N)cc1OC (stereo not drawn)	?	?	.	?	0.316µM*
C=CCOC(=O)c1cc(-c2ccc(/C=C3\C(=O)NC(=O)C(C#N)=C3C)o2)ccc1Cl	12.6µM*	.	.	.	.
CC(C(=O)O)c1cccc(Oc2ccccc2)c1 (stereo not drawn)	-5.4%	-1.9%	-11.0%	2.1%	2.9%
CCOC(=O)Cc1csc(SCn2nnc3ccccc3c2=O)n1	-2.1%	0.1%	2.9%	-0.5%	-6.6%
N#CC1=C(N)Oc2n[nH]c(-c3cccs3)c2C1c1ccco1 (stereo not drawn)	7.9%[2.29 µM]	-2.1%	12.1%	-1.3%	-28.4%
Nc1nc(-c2ccco2)c(-c2ccco2)s1	-22.5%	?	15.9%	?	20µM*
COc1ccc(-c2cc(C(=O)N/N=C/c3ccc(O)cc3)[nH]n2)cc1	.	-2.2%	.	-5.2%	-10.4%
COc1ccc(C2CC(=O)N3CN(c4ccc(C)c(Cl)c4)CSC3=C2C#N)cc1 (stereo not drawn)	15.8µM*	-3.1%	.	-3.2%	?
COc1ccc(-n2c(=O)c(-c3cn(C)c4ccccc34)nc3cnc(N4CCOCC4)nc32)cc1	-6.4%	?	68.8%	.	-3.1%
CCOc1ccc2nc(NC(=O)c3ccoc3C)sc2c1	16.7%	-0.5%	36.0%[7.66 µM]	-1.3%	3.98µM*
